Data reported in PubChem BioAssay.
Activity calls are given as the source filed them.

Key:
[1] = small molecules captured by biotinylated probe aFSTL3 – biochemical, small-molecule microarray, fluorescence 635/667, stem cell growth factor project, primary screen (AID 1064); conditions: higher = more signal;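 further: measures binding of the biotinylated anti-FSTL3 antibody to printed compounds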
[2] = binders from COS7 lysate, DM2A8 probe, primary screen, torsin A project, cell lysate, small-molecule microarray, fluorescence 635/667 (AID 1065); conditions: higher = more signal, COS7 lysate expressing mutant human TOR1A
[3] = small molecules captured by biotinylated probe aFGF2 – biochemical, small-molecule microarray, fluorescence 635/667, stem cell growth factor project, primary screen (AID 1067); conditions: higher = more signal;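 further: measures binding of biotinylated aFGF2 protein to printed compounds on slides; z-score merges feature fluorescence and signal-to-noise across triplicate slides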
[4] = small molecules captured by biotinylated probe aFGF10 – biochemical, small-molecule microarray, fluorescence 635/667, stem cell growth factor project, primary screen (AID 1071); conditions: higher = more signal;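 further: score merges 667 nm spot intensity and signal to noise from triplicate slides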
[5] = biological target: Neurogenic locus notch homolog protein 2 (Homo sapiens) (UniProt Q04721); assay: small molecules binding Notch2 protein – biochemical, small-molecule microarray, 635 nm fluorescence, stem cell growth factors, primary screen (AID 1073); conditions: higher = more signal
[6] = biological target: Pro-neuregulin-1, membrane-bound isoform (Homo sapiens) (UniProt Q02297); assay: small molecules binding neuregulin-1 protein – biochemical, small-molecule microarray, fluorescence 635/667, psychiatric disease protein project, primary screen (AID 1075); conditions: NRG1 binding, 635 nm fluorescence, higher = more signal;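 further: score combines 667 nm spot fluorescence with signal to noise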
[7] = system: Neuregulin-1 EGF-like domain; assay: small molecules binding NRG1 EGF domain – biochemical, small-molecule microarray, 635 nm fluorescence, primary screen (AID 1081); conditions: higher = more signal;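 further: binding of the protein to compounds printed on small-molecule microarray slides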
[8] = FRG1 expression reporter modulators in myotubes – cell-based, C2C12 myotubes, firefly/Renilla luciferase, luminescence, FRG1 inhibition for FSHD, primary screen (AID 1084); conditions: FRG1 promoter luciferase, higher = more signal, called active from +8 up or from −8 down
[9] = small molecules captured by biotinylated probe aFST – biochemical, small-molecule microarray, fluorescence 635/667, stem cell growth factor project, primary screen (AID 1086); conditions: higher = more signal;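 further: score merges 667 nm fluorescence with signal-to-noise of each printed compound spot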
[10] = binders of probe aHhip on microarray, primary screen, stem cell growth factor project, biochemical, small-molecule microarray, fluorescence 635/667 (AID 1087); conditions: higher = more signal;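 further: score merges spot fluorescence at 667nm with spot signal to noise ratio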
[11] = system: PRMT1 (protein arginine N-methyltransferase 1); assay: small molecules binding arginine methyltransferase PRMT1 – biochemical, small-molecule microarray, 635 nm fluorescence, primary screen (AID 1088); conditions: higher = more signal;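 further: binding of Prmt1 protein to compounds spotted on small-molecule microarray slides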
[12] = growth effects on S. cerevisiae YJM789 – YJM789 clinical isolate, OD600, 24 h, basal, primary screen (AID 1089); conditions: higher = more signal, called active from +8 up or from −8 down;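 further: growth of clinical yeast isolate S. cerevisiae YJM 789 seeded 1000 cells per well; test concentration not given here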
[13] = S. pombe growth modifiers, basal conditions – strain 972, OD600, 24 h, no modulator, primary screen (AID 1090);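 further: basal condition with compound alone and no growth modifier present; test concentration not given here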; conditions: S. pombe 972 growth, higher = more signal, called active from +8 up or from −8 down
[14] = budding yeast growth modifiers under rapamycin – strain BY4716, OD600, 96 h, primary screen (AID 1091); further: test concentration not given here; conditions: S. cerevisiae BY4716 + rapamycin, higher = more signal, called active from +8 up or from −8 down
[15] = biological target: Torsin-1A-interacting protein 2 (Homo sapiens) (UniProt Q8NFQ8); assay: small molecules binding lysate-expressed LULL1 – cell lysate, human LULL1 lysate, 635/667 nm fluorescence, primary screen (AID 1092); conditions: small-molecule microarray, hLULL1 lysate binding, 635 nm fluorescence; higher = more signal;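 further: probe is lysate of COS7 cells overexpressing human LULL1; score merges per-feature 667 nm fluorescence with signal-to-noise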
[16] = optical density change of DRC41 E. coli – strain DRC41, OD650, 24 h, E. coli filamentation project, primary screen (AID 1093);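 further: MC1000 strain lacking acrAB efflux and sulA so SOS filamentation is blocked; test concentration not given here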; conditions: E. coli DRC41 growth, higher = more signal, called active from +8 up or from −8 down
[17] = probe aLefty2 binding to arrayed compounds – biochemical, biotinylated probe, 635/667 nm fluorescence, primary screen (AID 1094); conditions: small-molecule microarray, higher = more signal;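 further: score merges spot fluorescence near 667 nm with spot signal-to-noise ratio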
[18] = system: Noggin (protein binding on small-molecule microarray); assay: small molecules binding Noggin protein – biochemical, 635/667 nm fluorescence, primary screen (AID 1095); conditions: 635 nm fluorescence, higher = more signal;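 further: score merges 667 nm feature fluorescence with signal to noise over triplicate slides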
[19] = biological target: Neurogenic locus notch homolog protein 3 (Homo sapiens) (UniProt Q9UM47); assay: small molecules binding NOTCH3 protein – biochemical, 635/667 nm fluorescence, primary screen (AID 1096); conditions: small-molecule microarray, 635 nm fluorescence, higher = more signal
[20] = probe aEGFR binding to arrayed compounds – biochemical, biotinylated probe, 635/667 nm fluorescence, primary screen (AID 1097); conditions: small-molecule microarray, higher = more signal;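 further: probe is a biotinylated anti-EGFR antibody binding compounds printed on slides; score combines fluorescence near 667 nm and signal to noise of each spot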

Torsin-1A-interacting protein 2 (Homo sapiens), sequence (Q8NFQ8 whole entry, looked up): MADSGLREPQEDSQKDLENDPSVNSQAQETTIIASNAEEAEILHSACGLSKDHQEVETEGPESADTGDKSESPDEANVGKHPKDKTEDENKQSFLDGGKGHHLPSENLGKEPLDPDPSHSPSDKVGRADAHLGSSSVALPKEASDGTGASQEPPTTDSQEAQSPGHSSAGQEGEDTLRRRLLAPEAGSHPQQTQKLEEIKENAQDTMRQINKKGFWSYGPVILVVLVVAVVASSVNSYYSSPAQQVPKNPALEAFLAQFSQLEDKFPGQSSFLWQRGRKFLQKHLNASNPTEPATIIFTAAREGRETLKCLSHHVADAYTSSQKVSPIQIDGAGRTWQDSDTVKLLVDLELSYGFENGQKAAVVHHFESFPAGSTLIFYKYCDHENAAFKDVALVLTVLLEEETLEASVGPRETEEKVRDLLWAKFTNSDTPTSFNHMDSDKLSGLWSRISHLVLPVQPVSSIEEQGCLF
Neurogenic locus notch homolog protein 2 (Homo sapiens), sequence (Q04721 whole entry, looked up, canonical isoform): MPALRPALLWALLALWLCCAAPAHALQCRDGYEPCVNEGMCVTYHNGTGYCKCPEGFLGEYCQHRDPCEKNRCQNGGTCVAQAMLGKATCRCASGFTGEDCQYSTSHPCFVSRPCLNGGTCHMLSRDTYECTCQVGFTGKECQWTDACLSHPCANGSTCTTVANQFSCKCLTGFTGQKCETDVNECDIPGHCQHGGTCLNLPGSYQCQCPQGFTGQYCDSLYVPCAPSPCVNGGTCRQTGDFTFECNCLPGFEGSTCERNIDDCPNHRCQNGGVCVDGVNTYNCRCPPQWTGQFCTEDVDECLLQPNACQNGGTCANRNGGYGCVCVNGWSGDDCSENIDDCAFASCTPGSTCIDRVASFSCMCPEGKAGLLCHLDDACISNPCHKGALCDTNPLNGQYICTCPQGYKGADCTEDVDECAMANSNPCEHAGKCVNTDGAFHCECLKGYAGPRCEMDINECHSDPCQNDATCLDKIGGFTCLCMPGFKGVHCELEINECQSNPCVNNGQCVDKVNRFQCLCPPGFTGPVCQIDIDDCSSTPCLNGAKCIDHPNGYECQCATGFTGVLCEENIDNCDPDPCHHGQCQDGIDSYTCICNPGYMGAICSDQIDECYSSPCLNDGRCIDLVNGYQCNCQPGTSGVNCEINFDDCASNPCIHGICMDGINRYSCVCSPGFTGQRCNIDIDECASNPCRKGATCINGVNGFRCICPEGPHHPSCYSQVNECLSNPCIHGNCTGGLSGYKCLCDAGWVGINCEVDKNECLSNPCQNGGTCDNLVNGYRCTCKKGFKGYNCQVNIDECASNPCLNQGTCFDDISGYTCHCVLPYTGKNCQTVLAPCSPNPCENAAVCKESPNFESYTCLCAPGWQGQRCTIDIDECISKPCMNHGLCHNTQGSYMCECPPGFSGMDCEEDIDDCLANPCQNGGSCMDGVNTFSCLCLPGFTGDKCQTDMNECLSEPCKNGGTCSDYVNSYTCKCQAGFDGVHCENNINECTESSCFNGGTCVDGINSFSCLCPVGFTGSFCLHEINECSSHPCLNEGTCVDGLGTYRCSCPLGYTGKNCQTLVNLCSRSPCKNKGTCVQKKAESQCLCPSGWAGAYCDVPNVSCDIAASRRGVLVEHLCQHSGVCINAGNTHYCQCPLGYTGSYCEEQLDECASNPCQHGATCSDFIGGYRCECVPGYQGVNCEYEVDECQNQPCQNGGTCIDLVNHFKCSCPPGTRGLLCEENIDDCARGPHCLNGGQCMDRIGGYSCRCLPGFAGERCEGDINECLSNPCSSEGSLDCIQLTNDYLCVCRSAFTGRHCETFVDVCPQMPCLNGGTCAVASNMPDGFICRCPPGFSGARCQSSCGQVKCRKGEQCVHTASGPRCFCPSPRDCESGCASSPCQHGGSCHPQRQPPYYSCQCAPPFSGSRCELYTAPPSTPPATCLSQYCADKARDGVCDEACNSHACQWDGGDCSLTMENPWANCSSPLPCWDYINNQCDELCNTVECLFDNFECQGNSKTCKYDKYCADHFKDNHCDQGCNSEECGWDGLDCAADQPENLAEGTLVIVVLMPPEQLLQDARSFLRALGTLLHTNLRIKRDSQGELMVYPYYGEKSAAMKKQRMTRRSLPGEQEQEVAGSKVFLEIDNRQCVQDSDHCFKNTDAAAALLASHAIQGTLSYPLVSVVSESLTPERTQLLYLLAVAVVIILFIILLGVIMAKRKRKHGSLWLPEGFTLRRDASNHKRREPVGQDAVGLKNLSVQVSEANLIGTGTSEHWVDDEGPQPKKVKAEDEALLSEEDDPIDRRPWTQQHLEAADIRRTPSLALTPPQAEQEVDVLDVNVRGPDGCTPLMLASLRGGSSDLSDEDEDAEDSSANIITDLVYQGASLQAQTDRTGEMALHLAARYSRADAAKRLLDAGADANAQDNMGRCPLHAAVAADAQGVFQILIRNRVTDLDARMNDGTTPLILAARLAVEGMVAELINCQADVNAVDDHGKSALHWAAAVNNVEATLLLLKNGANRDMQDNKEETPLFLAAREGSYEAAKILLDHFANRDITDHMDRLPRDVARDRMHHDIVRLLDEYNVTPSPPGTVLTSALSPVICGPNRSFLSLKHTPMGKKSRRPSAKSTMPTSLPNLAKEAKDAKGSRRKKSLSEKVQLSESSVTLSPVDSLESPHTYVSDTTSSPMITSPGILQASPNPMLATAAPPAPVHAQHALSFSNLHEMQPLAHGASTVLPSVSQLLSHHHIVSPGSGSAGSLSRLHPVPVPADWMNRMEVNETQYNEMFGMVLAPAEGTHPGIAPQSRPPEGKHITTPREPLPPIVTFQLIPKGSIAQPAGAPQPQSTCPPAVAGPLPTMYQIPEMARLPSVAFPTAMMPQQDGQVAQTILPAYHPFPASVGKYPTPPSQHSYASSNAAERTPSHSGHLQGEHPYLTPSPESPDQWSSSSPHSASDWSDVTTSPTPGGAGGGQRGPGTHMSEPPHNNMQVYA
Pro-neuregulin-1, membrane-bound isoform (Homo sapiens), sequence (Q02297 whole entry, looked up, the tested form may be a part, canonical isoform): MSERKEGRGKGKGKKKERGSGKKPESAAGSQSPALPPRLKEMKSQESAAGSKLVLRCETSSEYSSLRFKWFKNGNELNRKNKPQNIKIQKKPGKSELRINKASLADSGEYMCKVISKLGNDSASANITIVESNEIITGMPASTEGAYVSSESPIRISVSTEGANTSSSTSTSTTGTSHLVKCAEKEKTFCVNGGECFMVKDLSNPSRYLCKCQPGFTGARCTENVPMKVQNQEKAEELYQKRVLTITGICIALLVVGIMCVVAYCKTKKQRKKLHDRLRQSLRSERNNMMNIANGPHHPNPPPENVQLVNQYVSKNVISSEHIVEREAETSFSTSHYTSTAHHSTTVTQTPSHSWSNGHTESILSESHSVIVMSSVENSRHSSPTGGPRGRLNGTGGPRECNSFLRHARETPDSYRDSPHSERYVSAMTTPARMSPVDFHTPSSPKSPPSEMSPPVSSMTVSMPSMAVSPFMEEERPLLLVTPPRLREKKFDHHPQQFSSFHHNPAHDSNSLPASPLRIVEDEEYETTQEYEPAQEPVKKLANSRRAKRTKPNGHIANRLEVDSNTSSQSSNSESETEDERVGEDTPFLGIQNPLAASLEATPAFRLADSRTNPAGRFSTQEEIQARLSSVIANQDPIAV

Row | Structure (SMILES) | composite z-score [1] | composite z-score [2] | composite z-score [3] | composite z-score [4] | composite z-score [5] | composite z-score [6] | composite z-score [7] | z-score [8] | composite z-score [9] | composite z-score [10] | composite z-score [11] | z-score [12] | z-score [13] | z-score [14] | composite z-score [15] | z-score [16] | composite z-score [17] | composite z-score [18] | composite z-score [19] | composite z-score [20]
1 | COc1cc(OC)c(C(O)C2C=CC3C(=O)N(c4ccccc4)C(=O)C3N2Nc2ccccc2)cc1Br (stereo not given) | 0.0555 | -0.01 | 0.0393 | 0.208 | 0.878 | 1.66 | 0.936 | 0.203 (inactive) | 0.558 | 0.0139 | 1.2 | -0.465 (inactive) | 1.09 (inactive) | 0.326 (inactive) | 2.53 | -0.604 (inactive) | 0.167 | 0.0401 | 0.862 | -0.0828
2 | O=C(N1CCCCC1)[C@@]1(CCS(=O)(=O)c2ccccc2)COC(c2ccc(OCCCO)cc2)=N1 | 1.02 | 1.92 | 0.237 | 0.253 | 1.03 | 1.06 | 1.32 | -3.51 (inactive) | 0.937 | 0.0972 | 1.54 | -0.612 (inactive) | -1.25 (inactive) | -0.0556 (inactive) | 2.84 | 1.23 (inactive) | 0.369 | 1.04 | 0.841 | 0.219
3 | COCCOC(=O)N1C(=O)[C@@]2(c3cc(C#CCCO)ccc31)[C@H](c1ccccc1OCCO)N1[C@H](c3ccccc3)[C@H](c3ccccc3)OC(=O)[C@H]1[C@@H]2C(=O)Nc1nc2ccccc2s1 | 0.406 | 1.13 | -0.0066 | 0.662 | 1.42 | 1.51 | 1.31 | 1.47 (inactive) | 0.617 | -0.254 | 1.55 | 0.97 (inactive) | 1.42 (inactive) | 2.76 (inactive) | 2.45 | 0.0879 (inactive) | -0.0063 | 1.1 | 1.06 | 0.113
4 | [N-]=[N+]=Nc1ccccc1C[C@]1(C(=O)N2CCOCC2)N=C(c2ccc(OCCCO)cc2)O[C@H]1c1ccccc1 | 0.747 | 1.49 | 0.17 | 0.983 | 1.48 | 1.13 | 1.23 | -1.62 (inactive) | 1.29 | 0.348 | 1.55 | 0.491 (inactive) | -8.46 (active) | 1.42 (inactive) | 2.69 | 1.94 (inactive) | 0.178 | 0.593 | 0.871 | 0.134
5 | CC(=O)NCCCC[C@@H]1NC(=O)[C@@H]2C[C@H](C(=O)NCCCC[N+](C)(C)C)[C@H](c3ccc(O)cc3)N2C1=O | -0.235 | 1.74 | 0.0056 | 0.88 | -0.188 | 1.21 | 1.19 | 1.32 (inactive) | 0.177 | 0.224 | 1.54 | 0.305 (inactive) | -0.266 (inactive) | -1.29 (inactive) | 1.46 | 0.0855 (inactive) | -0.0774 | 1.36 | 1.09 | -0.0131
6 | COC(=O)[C@@]1(Cc2ccc(OC)cc2)[C@H]2c3cc(C(=O)N4CCCC4)n(Cc4c(-c5ccccc5)noc4C)c3C[C@H]2CN1C(=O)c1ccccc1 | 0.194 | 0.245 | 0.336 | 0.812 | 1.71 | 1.31 | 1.25 | 0.44 (inactive) | 1.73 | 1.79 | 0.525 | 0.729 (inactive) | 1.32 (inactive) | 1.77 (inactive) | 3.31 | 0.19 (inactive) | 0.422 | 0.658 | 1.04 | 0.374
7 | COC(=O)[C@@]1(Cc2ccccc2N=[N+]=[N-])N=C(c2ccc(OCCCO)cc2)O[C@H]1c1ccccc1N=[N+]=[N-] | 0.663 | 0.192 | 0.0131 | -0.0009 | 0.648 | 0.859 | 1.27 | -0.492 (inactive) | 0.214 | -0.0123 | 1.54 | -1.13 (inactive) | -3.84 (inactive) | 26.2 (active) | 2.05 | 1.51 (inactive) | 0.258 | 0.717 | 0.647 | -0.0211
8 | COC(=O)c1c2oc(c1C(=O)OC)C(=O)N(C)Cc1cn(nn1)C[C@H](Cc1ccccc1)NC(=O)N[C@H](CO)CC2 | -0.239 | -0.705 | -0.174 | -0.248 | -0.867 | -0.638 | -0.717 | -0.161 (inactive) | -0.276 | 0.0854 | -0.929 | 1.23 (inactive) | 0.914 (inactive) | 0.556 (inactive) | -0.609 | -0.666 (inactive) | -0.174 | -0.244 | 0.15 | -0.154
9 | CN1C(=O)C2C=CC(C(O)c3ccccn3)N(N(c3ccccc3)c3ccccc3)C2C1=O (stereo not given) | 0.733 | 0.0014 | 0.0276 | 0.0491 | 0.594 | 0.899 | 0.622 | 0.164 (inactive) | 0.613 | 0.245 | 0.412 | 1.13 (inactive) | 0.863 (inactive) | 0.491 (inactive) | 1.87 | -0.828 (inactive) | 0.235 | -0.112 | -0.343 | 0.0353
10 | COCCOC(=O)N1C(=O)[C@@]2(c3cc(C#Cc4ccc(OC)cc4)ccc31)[C@H](c1ccc(O)cc1)N1[C@H](c3ccccc3)[C@H](c3ccccc3)OC(=O)[C@H]1[C@@H]2C(=O)N1CCCCCCC1 | 2.84 | 0.746 | 0.0177 | 0.178 | 0.679 | 0.326 | 0.341 | 1.39 (inactive) | 2.46 | 2.1 | 0.632 | -0.158 (inactive) | -0.239 (inactive) | 1.47 (inactive) | 1.46 | -0.0793 (inactive) | 1.43 | 0.332 | 0.0324 | 0.642
